Test results: PubChem BioAssay (NCATS)
Inconclusive results are not listed. Calls of active or inactive are those of the source. Unless noted, calls follow the shape of the dose curve; as a rule, active = well fitted curve in the direction sought with a large enough effect; inconclusive = small, poorly fitted or top-dose-only effect, or another doubt; inactive = no such curve, though single readings can be large; an effect the other way counts as inactive or inconclusive.

Legend:
[1] = molecular target: Lysosomal acid glucosylceramidase (Homo sapiens) (UniProt P04062); assay: Glucocerebrosidase-p2 (AID 348; in the data active = potency below about 10 µM; also: potency is read from the fitted curve at half-maximal effect); settings: purified GBA, blue fluorogenic substrate, 40 min
Summary of the method: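 Compounds titrated from 0.6 nM upwards against 0.2 nM enzyme in pH 5.9 citric acid/KH2PO4, taurocholate, tween-20; blue fluorogenic substrate 80 uM, 40 min room temperature, stopped and read Ex 365/Em 440 for AC50.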

[2] = AP1 Signaling Pathway (AID 357; active = well fitted curve in either direction with a large enough effect, not every such curve was filed as active; also: % is scaled to controls: 0 for no effect and ±100 for the full control effect); settings: ME-180 AP-1-bla reporter, EGF-induced, beta-lactamase ratio, 5 h; at 7.69 µM (top of the series) unless noted
Summary of the method: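 ME-180 cells with beta-lactamase reporter under AP-1 response element, stimulated with EC50 EGF; compounds tested in titration series, 5 h at 37 °C. CCF4 substrate added 2.5 h at room temperature; 460/530 nm emission ratio gave %activity and AC50.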

[3] = molecular target: Cytochrome P450 1A2 (Homo sapiens) (UniProt P05177); assay: p450-cyp1a2 (AID 410; calls by dose curve; also: potency is read from the fitted curve at half-maximal effect;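 as to activity change, negative = inhibition: -100% = full effect of reference inhibitor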)
Summary of the method: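 Inhibition was calculated relative to 57 uM furafylline (full inhibition). The reaction used human CYP1A2 at 20nM with Luciferin-ME at its Km, 100uM, driven by an NADPH-regenerating system for 60 min at room temperature.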

[4] = NFAT Signaling Pathway (AID 444; active = well fitted curve in either direction with a large enough effect, not every such curve was filed as active;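 also: carbachol stimulus at about its EC50 of 1 µM final; % is scaled to controls: 0 for no effect and ±100 for the full control effect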); settings: Jurkat NFAT-bla M1, carbachol, beta-lactamase ratio, 5 h; at 7.69 µM (top of the series) unless noted
Summary of the method: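 Jurkat cells with NFAT-driven β-lactamase reporter and co-expressed M1 receptor, stimulated with carbachol (final 1 uM, ~EC50), compound titration, 5 h at 37 °C. CCF4 loaded 1 h at RT; 460/530 nm ratio gave %activity and AC50.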

[5] = Stat Signaling Pathway (AID 446; active = well fitted curve in either direction with a large enough effect, not every such curve was filed as active;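 also: ME-180 cervical cancer cells given 40 pM IL-6 alongside compound; SIE-controlled beta-lactamase reporter measured as 460/530 nm FRET emission ratio; % is scaled to controls: 0 for no effect and ±100 for the full control effect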); settings: ME-180 SIE beta-lactamase reporter, IL-6 stimulated, 5 h; at 7.69 µM (top of the series) unless noted
Summary of the method: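 ME-180 cells carrying a SIE-driven beta-lactamase reporter are stimulated with 40 pM IL-6 for 5 h at 37C in the presence of compound. The 460/530 nm FRET substrate ratio is read after 2.5 h at RT. Data are normalised to 300 pM IL-6 and to 125 nM JAK inhibitor controls.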

[6] = molecular target: Glucocorticoid receptor (Homo sapiens) (UniProt P04150); assay: GR-GFP Redistribution (AID 450;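 active = compounds whose dose series gives a full or clear partial fitted curve of increased nuclear translocation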; also: potency is read from the fitted curve at half-maximal effect); settings: U2OS GR-GFP nuclear translocation, laser cytometry, 2 h
[7] = molecular target: Glucocorticoid receptor (Homo sapiens) (UniProt P04150); assay: GR-EFC Redistribution (AID 451; calls by dose curve; also: potency is read from the fitted curve at half-maximal effect); settings: CHO-K1 GR-EFC translocation, beta-gal luminescence, 2 h
Summary of the method: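 CHO-K1 cells expressing nuclear EA and GR-ED fragments of b-gal; compounds titrated up to 46 uM final, 2 h at 37 C. GR nuclear translocation read as complemented b-gal luminescence after 1 h RT detection.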

[8] = molecular target: Mitogen-activated protein kinase 10 (Mus musculus) (UniProt Q61831); assay: JNK3 AlphaScreen Assay (AID 530; active = well fitted curve in either direction with a large enough effect, not every such curve was filed as active;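 also: kinase came from lysate of stimulated human HepG2 cells; signal reports phosphorylation of biotinylated GST-cJun 1-79 at Ser73 with 10 µM ATP; % is scaled to controls: 0 for no effect and ±100 for the full control effect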)
Summary of the method: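 qHTS format: compounds tested as titrations against IL-1beta/TNF-alpha-activated HepG2 lysate JNK3 with biotin-GST-cJun substrate and 10 uM ATP at room temperature. Loss of anti-phospho-cJun AlphaScreen signal indicates inhibition.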

[9] = molecular target: 3',5'-cyclic-AMP phosphodiesterase 4B (Homo sapiens) (UniProt Q07343); assay: qHTS Assay for Inhibitors of PDE-IV (AID 607; active = well fitted activation curve with a large enough effect in the main read-out, with a control signal flat, not every such curve was filed as active; also: % of control where 0% means no effect)
Summary of the method: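 HEK293 ACTOne cells with CNG channel (1000/well), endogenous PDE4; membrane potential dye, compounds up to 22.9 uM final. Fluorescence Ex 535/Em 590; RO 20-1724 (100 uM final) as reference.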

[10] = molecular target: Cytochrome P450 3A4 (Homo sapiens) (UniProt P08684); assay: qHTS Assay for Activators of Cytochrome P450 3A4 (AID 885); also: nearly all actives have a fitted effect of over 65% in size
Summary of the method: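 Human CYP3A4 (20 nM) with Luciferin-PPXE at 25 uM (its KM) in 200 mM KPO4; 10 min compound preincubation, then NADPH regeneration and 60 min reaction at RT. Luciferin read by luminescence; normalized to 57 uM ketoconazole full inhibition.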

[11] = qHTS Assay for Lipid Storage Modulators (AID 1519; calls by dose curve); settings: Drosophila S3 cells, BODIPY lipid droplet/cell ratio, laser cytometry, cells loaded with oleic acid; for activity change, negative = inhibition: at 57.5 µM (top of the series)
Summary of the method: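 Cells seeded at 5,000 per well were treated with compounds over a concentration series and loaded with oleic acid (400 uM, as added). Lipid droplet fluorescence (488 nm excitation, 500-530 nm channel) was read by laser-scanning cytometry and normalized to 20 uM Triacsin C.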

[12] = molecular target: Dual specificity protein kinase CLK4 (Homo sapiens) (UniProt Q9HAZ1); assay: qHTS Assay for Inhibitors of CDC-like Kinase 4 (Kinase-Glo Assay) (AID 1770); also: nearly all actives have a fitted effect of over 65% in size; also: potency is read from the fitted curve at half-maximal effect
Summary of the method: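 Inhibition was judged from remaining ATP, measured by Ultra-Glo luciferase bioluminescence after Clk4 (25 nM) had acted on RS peptide at 1 uM ATP for 4.5 hours, room temperature.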

[13] = molecular target: Dual specificity protein kinase CLK4 (Homo sapiens) (UniProt Q9HAZ1); assay: qHTS Assay for Inhibitors of CDC-like Kinase 4 (ADP-Glo Assay) (AID 1771); also: nearly all actives have a fitted effect of over 70% in size; also: potency is read from the fitted curve at half-maximal effect
Summary of the method: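 Kinase reaction: Clk4 at 25 nM, RS repeat peptide substrate at 100 uM, ATP at 1 uM, 1 hr, room temperature. Product ADP detected as luciferase signal via ADP-Glo.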

[14] = molecular target: Dual specificity protein kinase CLK4 (Homo sapiens) (UniProt Q9HAZ1); assay: qHTS Assay for Inhibitors of CDC-like Kinase 4 (ADP-FP Assay) (AID 1795); also: nearly all actives have a fitted effect of over 60% in size; also: potency is read from the fitted curve at half-maximal effect
Summary of the method: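 Inhibition of ADP formation by 6.25 nM Clk4 is measured using 1 uM ATP and 100 uM RS repeat peptide over one hour. Produced ADP displaces a fluorescent tracer from antibody, lowering polarization.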

[15] = molecular target: Ubiquitin carboxyl-terminal hydrolase 1 (Homo sapiens) (UniProt O94782); assay: Inhibitors of USP1/UAF1: Pilot qHTS (AID 504865);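 also: rhodamine fluorescence freed from ubiquitin-rhodamine substrate followed over time; top concentration of the series differs between compounds; % is scaled to controls: 0 for no effect and ±100 for the full control effect; nearly all actives have a fitted effect of over 35% in size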
Summary of the method: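 Kinetic fluorescence assay: 1nM USP1/UAF1, 15 min compound preincubation, then 150nM Ub-Rho; 480/540 nm.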

[16] = molecular target: Cytochrome P450 3A4 (Homo sapiens) (UniProt P08684); assay: qHTS Assay for Inhibitors and Substrates of Cytochrome P450 3A4 (AID 884); also: nearly all actives have a fitted effect of over 50% in size; also: potency is read from the fitted curve at half-maximal effect
Summary of the method: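 20 nM human CYP3A4 with 25 uM Luciferin-PPXE (at KM) in 200 mM KPO4, preincubated 10 min with compound; NADPH regeneration started a 60 min RT reaction. Luciferin detected by luminescence, normalized to 57 uM ketoconazole as full inhibition.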

[17] = molecular target: Rap guanine nucleotide exchange factor 3 (Homo sapiens) (UniProt O95398); assay: Confirmatory qHTS for agonist of cAMP-regulated guanine nucleotide exchange factor 3 (EPAC1) (AID 1645881);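 also: EPAC1 catalysed release of BODIPY-GDP from Rap1B seen as fluorescence loss; 100% = effect of cAMP agonist control; nearly all actives have a fitted effect of over 75% in size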
[18] = Confirmation and Secondary Assay for Modulators of Hemoglobin Beta Chain Splicing at IVS2 654 locus (AID 910);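 also: HeLa cells stably carrying EGFP split by mutant beta-globin IVS2-654 intron; % of control where 0% means no effect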
Summary of the method: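 HeLa cells stably expressing EGFP interrupted by β-globin IVS2-654 intron, seeded overnight in Opti-MEM/2% FCS, then treated 2 days at 37 °C. Restored splicing read as total peak GFP intensity per well by laser scanning cytometry (488 nm excitation, 500–520 nm emission); 500 nM antisense PNA as control.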

[19] = Confirmation and Secondary Assay for Modulators of Hemoglobin Beta Chain Splicing at IVS2 705 locus (AID 930);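 also: HeLa cells stably expressing the EGFP-705 splicing reporter; GFP fluorescence per well restored by corrected splicing of the IVS2-705 intron in EGFP; % of control where 0% means no effect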
Summary of the method: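 HeLa IVS2-705 EGFP reporter cells, 500/well, compound 2 d at 37C; correct splicing yields fluorescent EGFP. Control: 500 nM antisense PNA. Read-out: total peak GFP intensity.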

[20] = measured here: cell count channel max response
[21] = measured here: lipid channel max response

Sequence of 3',5'-cyclic-AMP phosphodiesterase 4B (Homo sapiens) (Q07343 whole entry, looked up): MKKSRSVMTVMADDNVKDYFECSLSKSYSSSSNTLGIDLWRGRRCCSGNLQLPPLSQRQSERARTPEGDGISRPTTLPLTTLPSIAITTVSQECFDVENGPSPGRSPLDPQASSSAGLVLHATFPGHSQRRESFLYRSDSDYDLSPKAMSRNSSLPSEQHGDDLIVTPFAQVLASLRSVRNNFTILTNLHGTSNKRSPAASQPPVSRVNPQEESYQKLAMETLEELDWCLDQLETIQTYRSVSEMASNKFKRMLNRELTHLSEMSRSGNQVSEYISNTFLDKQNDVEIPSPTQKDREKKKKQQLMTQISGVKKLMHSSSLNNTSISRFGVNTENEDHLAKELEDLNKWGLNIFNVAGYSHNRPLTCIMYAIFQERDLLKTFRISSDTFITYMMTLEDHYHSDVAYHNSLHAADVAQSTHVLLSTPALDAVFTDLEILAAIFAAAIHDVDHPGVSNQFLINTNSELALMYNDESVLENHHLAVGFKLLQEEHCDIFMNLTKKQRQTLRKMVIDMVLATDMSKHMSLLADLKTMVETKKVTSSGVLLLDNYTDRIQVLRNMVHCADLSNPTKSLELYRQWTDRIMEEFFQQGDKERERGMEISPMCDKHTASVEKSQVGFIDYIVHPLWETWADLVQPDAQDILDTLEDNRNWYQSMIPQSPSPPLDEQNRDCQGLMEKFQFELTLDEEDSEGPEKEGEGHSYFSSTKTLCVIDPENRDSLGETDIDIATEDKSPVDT
Sequence of Cytochrome P450 3A4 (Homo sapiens) (P08684 whole entry, looked up): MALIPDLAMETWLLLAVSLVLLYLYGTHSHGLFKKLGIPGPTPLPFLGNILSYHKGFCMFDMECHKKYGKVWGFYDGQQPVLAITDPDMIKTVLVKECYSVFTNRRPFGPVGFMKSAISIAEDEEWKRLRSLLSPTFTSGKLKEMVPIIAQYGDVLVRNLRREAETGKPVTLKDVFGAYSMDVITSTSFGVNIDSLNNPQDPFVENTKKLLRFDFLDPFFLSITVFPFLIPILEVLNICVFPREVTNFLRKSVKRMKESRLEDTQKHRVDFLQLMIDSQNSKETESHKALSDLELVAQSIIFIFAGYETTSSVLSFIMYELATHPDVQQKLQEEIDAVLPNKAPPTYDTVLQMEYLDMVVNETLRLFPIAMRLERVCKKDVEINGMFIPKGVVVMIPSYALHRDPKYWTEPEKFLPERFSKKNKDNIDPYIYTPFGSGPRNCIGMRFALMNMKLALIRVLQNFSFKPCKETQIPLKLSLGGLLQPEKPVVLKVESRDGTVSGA
Sequence of Ubiquitin carboxyl-terminal hydrolase 1 (Homo sapiens) (O94782 whole entry, looked up): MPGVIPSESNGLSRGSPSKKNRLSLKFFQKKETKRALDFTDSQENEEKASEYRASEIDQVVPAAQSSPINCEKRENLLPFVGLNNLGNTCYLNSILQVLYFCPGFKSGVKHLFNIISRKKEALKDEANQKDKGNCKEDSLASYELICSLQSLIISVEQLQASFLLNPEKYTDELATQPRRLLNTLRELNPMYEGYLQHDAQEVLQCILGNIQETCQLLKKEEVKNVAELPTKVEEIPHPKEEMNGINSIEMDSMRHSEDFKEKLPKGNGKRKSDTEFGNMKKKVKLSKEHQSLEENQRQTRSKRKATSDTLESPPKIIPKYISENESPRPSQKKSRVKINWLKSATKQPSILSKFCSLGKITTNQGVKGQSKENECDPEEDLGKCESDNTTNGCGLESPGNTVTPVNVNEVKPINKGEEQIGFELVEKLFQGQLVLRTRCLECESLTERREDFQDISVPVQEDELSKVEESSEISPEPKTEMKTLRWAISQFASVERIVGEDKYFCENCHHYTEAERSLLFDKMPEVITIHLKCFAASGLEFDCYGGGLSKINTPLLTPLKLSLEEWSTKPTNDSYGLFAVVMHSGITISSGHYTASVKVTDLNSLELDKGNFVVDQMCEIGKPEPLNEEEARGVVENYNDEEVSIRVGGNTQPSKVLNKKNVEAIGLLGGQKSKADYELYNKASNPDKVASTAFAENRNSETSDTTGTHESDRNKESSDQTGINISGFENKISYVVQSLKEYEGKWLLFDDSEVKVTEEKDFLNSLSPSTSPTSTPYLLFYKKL
Sequence of Glucocorticoid receptor (Homo sapiens) (P04150 whole entry, looked up, the tested form may be a part): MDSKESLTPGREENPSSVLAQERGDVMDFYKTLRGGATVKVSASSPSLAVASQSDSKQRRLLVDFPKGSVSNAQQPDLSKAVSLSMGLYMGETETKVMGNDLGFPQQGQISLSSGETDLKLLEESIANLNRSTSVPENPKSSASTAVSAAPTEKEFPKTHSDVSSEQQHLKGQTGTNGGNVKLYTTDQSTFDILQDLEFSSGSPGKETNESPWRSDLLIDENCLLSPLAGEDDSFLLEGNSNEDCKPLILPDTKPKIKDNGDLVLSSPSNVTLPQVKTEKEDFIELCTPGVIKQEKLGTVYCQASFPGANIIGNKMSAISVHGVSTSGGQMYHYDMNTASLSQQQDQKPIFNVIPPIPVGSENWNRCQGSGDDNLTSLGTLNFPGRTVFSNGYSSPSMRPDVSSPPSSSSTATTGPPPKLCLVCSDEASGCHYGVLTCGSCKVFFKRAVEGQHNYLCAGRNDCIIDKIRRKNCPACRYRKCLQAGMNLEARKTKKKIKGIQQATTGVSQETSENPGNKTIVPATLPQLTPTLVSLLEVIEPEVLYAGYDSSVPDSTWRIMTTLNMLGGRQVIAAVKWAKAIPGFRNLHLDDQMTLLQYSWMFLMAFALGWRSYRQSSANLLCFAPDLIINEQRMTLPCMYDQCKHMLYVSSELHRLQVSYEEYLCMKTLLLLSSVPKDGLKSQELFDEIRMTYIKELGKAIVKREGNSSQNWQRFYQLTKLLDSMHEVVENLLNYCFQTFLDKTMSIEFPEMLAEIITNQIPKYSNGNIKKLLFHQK
Sequence of Dual specificity protein kinase CLK4 (Homo sapiens) (Q9HAZ1 whole entry, looked up): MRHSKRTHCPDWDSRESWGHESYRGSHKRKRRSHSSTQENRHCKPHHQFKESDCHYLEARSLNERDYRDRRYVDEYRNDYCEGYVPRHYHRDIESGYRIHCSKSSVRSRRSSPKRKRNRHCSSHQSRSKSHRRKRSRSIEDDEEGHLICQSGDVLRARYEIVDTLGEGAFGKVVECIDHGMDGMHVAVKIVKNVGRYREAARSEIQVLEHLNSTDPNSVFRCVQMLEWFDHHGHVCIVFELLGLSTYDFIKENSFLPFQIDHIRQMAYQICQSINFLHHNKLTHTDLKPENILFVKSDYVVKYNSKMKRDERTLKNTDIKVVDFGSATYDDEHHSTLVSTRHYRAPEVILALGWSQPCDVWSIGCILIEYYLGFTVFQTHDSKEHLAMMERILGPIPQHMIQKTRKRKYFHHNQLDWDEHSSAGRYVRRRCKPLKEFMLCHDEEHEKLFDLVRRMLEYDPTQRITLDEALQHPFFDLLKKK
Sequence of Lysosomal acid glucosylceramidase (Homo sapiens) (P04062 whole entry, looked up): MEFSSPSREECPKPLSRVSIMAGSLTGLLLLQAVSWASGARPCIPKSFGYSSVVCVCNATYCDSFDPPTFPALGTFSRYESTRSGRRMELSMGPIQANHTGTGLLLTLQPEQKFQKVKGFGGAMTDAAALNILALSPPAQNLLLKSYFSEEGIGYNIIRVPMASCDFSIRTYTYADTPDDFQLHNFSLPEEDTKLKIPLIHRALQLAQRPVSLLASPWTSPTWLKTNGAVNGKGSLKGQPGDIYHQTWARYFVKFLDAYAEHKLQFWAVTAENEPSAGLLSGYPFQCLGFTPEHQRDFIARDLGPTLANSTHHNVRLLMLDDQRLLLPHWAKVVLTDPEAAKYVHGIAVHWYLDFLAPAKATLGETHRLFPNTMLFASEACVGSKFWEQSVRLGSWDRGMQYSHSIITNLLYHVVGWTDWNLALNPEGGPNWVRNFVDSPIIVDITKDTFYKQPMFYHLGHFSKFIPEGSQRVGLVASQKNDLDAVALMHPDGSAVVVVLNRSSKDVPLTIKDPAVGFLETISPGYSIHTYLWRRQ
Sequence of Cytochrome P450 1A2 (Homo sapiens) (P05177 whole entry, looked up): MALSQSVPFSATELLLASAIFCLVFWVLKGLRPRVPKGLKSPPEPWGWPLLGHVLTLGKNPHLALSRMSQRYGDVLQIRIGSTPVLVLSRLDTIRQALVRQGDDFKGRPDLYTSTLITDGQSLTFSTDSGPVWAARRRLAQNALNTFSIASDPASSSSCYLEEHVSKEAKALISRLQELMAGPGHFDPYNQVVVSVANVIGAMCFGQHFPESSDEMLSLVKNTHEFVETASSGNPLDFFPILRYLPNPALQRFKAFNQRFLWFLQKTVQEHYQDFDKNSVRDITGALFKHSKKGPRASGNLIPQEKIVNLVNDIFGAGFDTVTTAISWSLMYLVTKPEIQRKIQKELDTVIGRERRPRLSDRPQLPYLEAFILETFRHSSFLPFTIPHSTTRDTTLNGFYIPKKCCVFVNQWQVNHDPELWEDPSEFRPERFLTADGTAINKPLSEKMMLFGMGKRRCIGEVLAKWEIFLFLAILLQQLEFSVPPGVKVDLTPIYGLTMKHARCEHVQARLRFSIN

COc1ccc(-n2c(=O)c(CCc3ccccc3)nc3cnc(N4CCN(C)CC4)nc32)cc1
Potency [1]: > 11.4 µM (inactive)
activity change, negative = inhibition [2]: -22.3% (inactive)
Potency [3]: inactive
activity change, negative = inhibition [4]: -24% (inactive)
activity, negative = inhibition [5]: -10.4% (inactive)
Potency [6]: > 9.22 µM (inactive)
Potency [7]: > 46 µM (inactive)
Potency [8]: inactive
Potency [9]: inactive
Potency [10]: inactive
activity change, negative = inhibition [11]: 2.13% (inactive)
max response [11, 20]: 12.7%
max response [11, 21]: 12.5%
Potency [12]: inactive
Potency [13]: inactive
Potency [14]: inactive
Potency [15]: inactive

CN1CCN(c2ncc3nc(-c4ccccc4)c(=O)n(C)c3n2)CC1
Potency [1]: > 11.4 µM (inactive)
activity change, negative = inhibition [2]: 19.6% (inactive)
Potency [3]: 15.8 µM (active)
activity change, negative = inhibition [4]: 23.4% (inactive)
activity, negative = inhibition [5]: 20% (inactive)
Potency [6]: > 9.22 µM (inactive)
Potency [7]: > 46 µM (inactive)
Potency [8]: inactive
Potency [9]: inactive
activity change, negative = inhibition [11]: 4.64% (inactive)
max response [11, 20]: 14.1%
max response [11, 21]: 18.5%
Potency [12]: inactive
Potency [13]: inactive
Potency [14]: inactive
Potency [15]: inactive

COc1ccc2c(c1)[C@@]1(C)CCC[C@](C)(CO)C1CC2 (stereo not given in full)
Potency [16]: 10 µM (active)
Potency [10]: inactive
activity change, negative = inhibition [11]: 8.34% (inactive)
max response [11, 20]: 17.7%
max response [11, 21]: 28.8%
Potency [17]: inactive

CC(C)=CCC/C(C)=C/CC/C(C)=C/CC/C(C)=C/CC/C(C)=C/CC/C(C)=C/CC/C(C)=C/CC/C(C)=C/CC/C(C)=C/CO
Potency [16]: inactive
Potency [18]: inactive
outcome [19]: inactive
activity change, negative = inhibition [11]: 5.78% (inactive)
max response [11, 20]: 6.17%
max response [11, 21]: 20.4%
Potency [15]: inactive

COc1ccc(-c2cc(=O)c3c(OC)c(OC)c(OC)c(OC)c3o2)cc1OC
Potency [16]: 25.1 µM (active)
Potency [10]: inactive
Potency [18]: inactive
outcome [19]: inactive
activity change, negative = inhibition [11]: -10.1% (inactive)
max response [11, 20]: -11.8%
max response [11, 21]: -19.5%
Potency [15]: inactive

COC(=O)CC1C2(C)CC34OC5(C)O[C@@]6(C7/C(=C(/OC)C(C)C)C(=O)OC(c8ccoc8)[C@@]7(C)C(OC(=O)C(C)C)C(OC)[C@]6(O5)[C@@]13C)C(OC)[C@]4(OC)C2OC(C)=O (stereo not given in full)
Potency [16]: 2.51 µM (active)
Potency [10]: inactive
Potency [18]: inactive
outcome [19]: inactive
activity change, negative = inhibition [11]: -17.5% (inactive)
max response [11, 20]: 1.3%
max response [11, 21]: -14.4%
Potency [17]: inactive

COc1ccc2c(c1OC)C(=O)OC2C1c2c(cc3c(c2OC)OCO3)CCN1C (stereo not given)
activity change, negative = inhibition [2]: 11.6% [at 17.2 µM] (inactive)
activity change, negative = inhibition [4]: -3.27% [at 17.2 µM] (inactive)
activity, negative = inhibition [5]: 9.27% [at 17.2 µM] (inactive)
Potency [6]: > 20.6 µM (inactive)
activity change, negative = inhibition [11]: 0.209% (inactive)
max response [11, 20]: -33.3%
max response [11, 21]: -33.7%

Clc1ccccc1-c1nc(NC2CCNCC2)c2ccccc2n1
Potency [1]: > 11.4 µM (inactive)
activity change, negative = inhibition [2]: -8.89% (inactive)
Potency [3]: 20 µM (active)
activity change, negative = inhibition [4]: 7.15% (inactive)
activity, negative = inhibition [5]: 3.31% (inactive)
Potency [6]: > 46 µM (inactive)
Potency [7]: > 46 µM (inactive)
Potency [8]: inactive
Potency [9]: inactive
activity change, negative = inhibition [11]: 1.68% (inactive)
max response [11, 20]: 15.1%
max response [11, 21]: 17.6%
Potency [12]: 10 µM (active)
Potency [13]: 12.6 µM (active)
Potency [14]: 12.6 µM (active)
Potency [15]: inactive
